A selection: hits, their analogues and other compounds. The true share with any hit is near 1.1%.
SRC2 inh: inhibition of GAL4-SRC2 driven luciferase reporter, primary screen, SRC2 inhibitor project, cell-based, luminescence; Nuclear receptor coactivator 2 (Homo sapiens), Q15596; HEK293 GAL4-SRC2 luciferase reporter; inhibition, % at 9 µM; hit rate 0.17% among 370,000; AID 651957, 2012;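 active = inhibition above the mean inhibition of all tested compounds plus 3 SD, set per campaign, cut at about 52% in these data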
COUP-TFII inh: NR2F2 transcriptional activity inhibitors, primary screen, cell-based, luciferase reporter, HEK293T, luminescence; COUP transcription factor 2 (Homo sapiens), P24468; HEK293T NGFI-A luciferase reporter; inhibition, % at 8.6 µM; hit rate 0.7% among 370,000;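 active = inhibition above a per-plate cutoff, mean inhibition of test wells between control levels plus 3 SD, cut at about 38% in these data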;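 note: cells cotransfected with COUP-TFII expression vector driving the NGFI-A reporter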
SRC3 inh: SRC3 coactivator transcriptional activity inhibitors, primary screen, cell-based, luminescence; HEK293 GAL4-SRC3 luciferase reporter; inhibition, % at 3.6 µM; hit rate 0.17% among 360,000;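 active = inhibition above a per-campaign cutoff, the mean of all compounds plus 3 SD, cut at about 60% in these data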;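 note: higher means less SRC3-driven luciferase light from the GAL4 reporter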
GalR3 antagonist: GalR3 antagonists in HEK293 cells, primary screen, cell-based, fluorescence readout | Galanin receptor type 3 (Homo sapiens), O60755 | HEK293 GalR3-CNG cAMP membrane potential fluorescence; galR3 body fused to GalR1 C-terminus | inhibition, % at 3 µM | hit rate 0.44% among 360,000 | AID 651719, 2012;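 active = inhibition above the screen-wide average plus 3 SD, cut at about 13% in these data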;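 note: forskolin and galanin both at EC90 stimulate the cells; cAMP rise reported by CNG channel membrane potential dye signal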
NR5A2 inv ag: LRH-1 (NR5A2) inverse agonists, primary screen, cell-based, luminescence, HEK293T, StAR-luciferase reporter; Nuclear receptor subfamily 5 group A member 2 (Homo sapiens), O00482; hit rate 0.13% among 360,000; AID 602396, 2012; LRH-1 transfected, 24 h; inhibition, % at 3.6 µM;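 active = inhibition above the mean inhibition of all tested compounds plus 3 SD, cut at about 73% in these data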
NCOA1 inh: SRC1 coactivator transcriptional activity inhibitors, primary screen, cell-based, luminescence | Nuclear receptor coactivator 1 (Homo sapiens), Q15788 | HEK293 GAL4-SRC1 luciferase reporter | inhibition, % at 3.6 µM | hit rate 0.12% among 360,000;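 active = inhibition above the campaign mean plus 3 SD, with each screening campaign given its own cutoff, cut at about 60% in these data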
VP16 Luc counter: Gal4-VP16 luciferase reporter inhibitors, counter-screen for COUP-TFII antagonist project, cell-based, luminescence, HEK293 | shares compounds with COUP-TFII inh | inhibition, % at 8.5 µM | hit rate 25% among 2,500; in the data active = inhibition above about 13%
NR2F2 inh conf: NR2F2 transcriptional activity inhibitors, confirmation, cell-based, luciferase reporter, HEK293, triplicate. shares compounds with COUP-TFII inh. HEK293 NGFI-A luciferase reporter, luminescence. inhibition, % at 8.5 µM. hit rate 45% among 2,500. AID 687008, 2013;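 active = mean inhibition over three repeats above a set limit taken from the earlier primary screen, cut at about 38% in these data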
Of the large screens only hits and unclear results are named; the others gave an inactive call (follow-up assays come after a bar, where shown).

CCN(CC)C(=O)CC[C@H]1CC[C@]2(CCCN(CC3CC3)C2)O1	none (no result: SRC3 inh, GalR3 antagonist, NR5A2 inv ag, NCOA1 inh)
CCCOc1cccc(C2C(C(=O)c3ccc(C)o3)=C(O)C(=O)N2CCN2CCOCC2)c1 (configuration not stated)	none
CC1(C)CC(N2CCN(Cc3ccccc3)CC2)=CC(=[N+]2CCCCC2)C1	COUP-TFII inh 52.5 | VP16 Luc counter inactive | NR2F2 inh conf inactive
NC(=O)c1ccsc1NC(=O)c1ccc(S(=O)(=O)N2CCCc3ccccc32)cc1	COUP-TFII inh 38 | VP16 Luc counter inactive | NR2F2 inh conf inactive
Cc1cc(C(=O)COC(=O)c2ccccc2NCCO)c(C)n1CC1CCCO1 (configuration not stated)	COUP-TFII inh 44 | VP16 Luc counter inactive | NR2F2 inh conf inactive
CC(C)=CCC/C(C)=C/CN1CC(=O)N2[C@H](C[C@@]3(n4ccc5ccccc54)c4ccccc4N(S(=O)(=O)c4ccccc4)[C@@H]23)C1=O	none (no result: SRC3 inh, GalR3 antagonist, NR5A2 inv ag, NCOA1 inh)
Cc1cc(C(=O)COc2ccccc2C(N)=O)c(C)n1CC1CCCO1 (configuration not stated)	COUP-TFII inh 57 | VP16 Luc counter inactive | NR2F2 inh conf 39
CCN(CC)S(=O)(=O)c1cc(NC(=O)c2ccc(-n3cncn3)c([N+](=O)[O-])c2)ccc1C	COUP-TFII inh 54 | VP16 Luc counter inactive | NR2F2 inh conf inactive
O=S(=O)(CC1NCCc2ccccc21)NCCc1ccccc1 (configuration not stated)	none (no result: SRC3 inh, GalR3 antagonist, NR5A2 inv ag, NCOA1 inh)
Cc1cc(C)nc(OC(C(=O)O)C(OCCc2ccccc2)(c2ccc(F)cc2)c2ccc(F)cc2)n1 (configuration not stated)	none
CC(=O)N1CCc2cc(S(=O)(=O)NCCCN3CCCCC3)ccc21	none
O=S(=O)(c1cc(F)ccc1F)N1CCN(c2ncnc3ccccc23)CC1	COUP-TFII inh 51.2 | VP16 Luc counter 19.2 | NR2F2 inh conf 52.6
Cc1nc2ccccc2c(=O)n1NC(=O)/C=C/c1ccc(Br)cc1	none
C[C@@H]1ON(C)[C@H]2C[C@H]3c4[nH]c5c(-c6ccccc6F)cccc5c4CCN3C[C@@H]12	none (no result: SRC3 inh, GalR3 antagonist, NR5A2 inv ag, NCOA1 inh)
O=C(CC1CS(=O)(=O)CC1CC(=O)Nc1ccc2c(c1)OCCO2)Nc1ccc2c(c1)OCCO2 (configuration not stated)	COUP-TFII inh 69 | VP16 Luc counter inactive | NR2F2 inh conf inactive
NCCN1C(=O)S/C(=C\c2ccc3c(c2)OCO3)C1=O	SRC2 inh 69.3, COUP-TFII inh 76.0 | VP16 Luc counter 27.2 | NR2F2 inh conf inactive
Cc1cc(C(=O)O[C@@H]2CCC[C@]3(C(=O)N(Cc4ccccc4)c4ccccc43)[C@H]2NC(=O)CCc2ccccc2)no1	none (no result: SRC3 inh, GalR3 antagonist, NR5A2 inv ag, NCOA1 inh)
C=CCN(C)CC#Cc1ccc(C)cc1	none (no result: SRC3 inh, GalR3 antagonist, NR5A2 inv ag, NCOA1 inh)
O=S1(=O)c2c(NCc3ccco3)cccc2Oc2ccccc2CN1Cc1cn(Cc2ccc(F)cc2)nn1	none (no result: SRC3 inh, GalR3 antagonist, NR5A2 inv ag, NCOA1 inh)
Cc1cc(C(=O)COC(=O)c2ccccc2Br)c(C)n1CC1CCCO1 (configuration not stated)	SRC2 inh 82, COUP-TFII inh 90, SRC3 inh 84, NR5A2 inv ag 82, NCOA1 inh 82 | VP16 Luc counter 85 | NR2F2 inh conf 101
O=C(NCCO)C1(C(=O)C2CC2)CC(c2ccccc2C(F)(F)F)=NO1 (configuration not stated)	none (no result: SRC3 inh, GalR3 antagonist, NR5A2 inv ag, NCOA1 inh)
COc1cc(SC)ccc1C(=O)Nc1ncc(C)s1	SRC2 inh 53.0, COUP-TFII inh 48.4 | VP16 Luc counter inactive | NR2F2 inh conf inactive
CC1=CC2C(C(O)CC3(C)C2CC(C)C32OCOC23COCO3)C2(C)C/C(=C\O)C(=O)C=C12 (configuration not stated)	COUP-TFII inh 51.7 | VP16 Luc counter 21.5 | NR2F2 inh conf 42.3
Cc1ccc(S(=O)(=O)N2CCc3ccccc3CC2)cc1	COUP-TFII inh 66.4 | VP16 Luc counter inactive | NR2F2 inh conf 50.3
CCN(CC)CCCNC(=O)c1oc(=O)c2ccccc2c1-c1ccc(C)cc1	none (no result: SRC3 inh, GalR3 antagonist, NR5A2 inv ag, NCOA1 inh)
COc1ccc(Cn2cc(CN3[C@@H](CC(C)C)COc4cccc(F)c4S3(=O)=O)nn2)cc1	none (no result: SRC3 inh, GalR3 antagonist, NR5A2 inv ag, NCOA1 inh)
